Screens: PubChem BioAssay, National Center for Advancing Translational Sciences (NCATS)
TSG101-PTAP inh: blocks PTAP/TSG101 interaction to inhibit HIV-1 budding | Q99816 | Fluorescence polarization, FITC-PTAP peptide / Tsg101 binding | Potency, µM (top dose mostly 115 µM), for the others: at the highest dose activity change, negative = inhibition, hits mostly inhibitors | 340,000 tested, under 10 active; active = well fitted inhibition curve with a large enough effect in the main read-out, with a control signal flat, not every such curve was filed as active; inconclusive = small, poorly fitted or top-dose-only effect, or effect the other way, or a change in a side signal; inactive = no such curve, though single readings can be large or run the other way; note: % of control where 0% means no effect
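Compounds were pin-transferred onto Tsg101 binding domain (10 uM final) in HEPES pH 7.5 buffer, then FITC-PTAP peptide was added at 50 nM final. After 20 min at RT, polarization reported peptide displacement across a qHTS concentration series.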
USP1 inh: blocks the human USP1/UAF1 deubiquitinase complex; O94782; recombinant USP1/UAF1, Ub-Rhodamine cleavage fluorescence; Potency, µM (series often up to 57.1 µM), for inactives: top-dose activity change, negative = inhibition, hits mostly inhibitors; 390,000 compounds, 0.23% hits; note: % is set by controls: 0 for no effect and ±100 for the full control effect; nearly all actives have a fitted effect of over 60% in size
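USP1/UAF1 complex (1 nM) preincubated 15 min at room temperature with compound, then Ub-Rho substrate (150 nM final) added. Kinetic fluorescence at 480/540 nm over 6 reads at 60 s intervals; 50 mM HEPES pH 7.8, 0.5 mM EDTA, 0.1 mg/ml BSA, 1 mM TCEP, 0.01% Tween-20.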
VDR inh: vitamin D3 receptor (human) inhibition; P11473; VDR-SRC2-3 peptide fluorescence polarization, 2 h; Potency, µM, without a hit: max response, negative = inhibition, actives largely listed as inhibitors; 400,000 compounds, 0.93% hits; AID 504847; note: % is set by controls: 0 for no effect and ±100 for the full control effect
Target sequence (P11473 whole entry, looked up): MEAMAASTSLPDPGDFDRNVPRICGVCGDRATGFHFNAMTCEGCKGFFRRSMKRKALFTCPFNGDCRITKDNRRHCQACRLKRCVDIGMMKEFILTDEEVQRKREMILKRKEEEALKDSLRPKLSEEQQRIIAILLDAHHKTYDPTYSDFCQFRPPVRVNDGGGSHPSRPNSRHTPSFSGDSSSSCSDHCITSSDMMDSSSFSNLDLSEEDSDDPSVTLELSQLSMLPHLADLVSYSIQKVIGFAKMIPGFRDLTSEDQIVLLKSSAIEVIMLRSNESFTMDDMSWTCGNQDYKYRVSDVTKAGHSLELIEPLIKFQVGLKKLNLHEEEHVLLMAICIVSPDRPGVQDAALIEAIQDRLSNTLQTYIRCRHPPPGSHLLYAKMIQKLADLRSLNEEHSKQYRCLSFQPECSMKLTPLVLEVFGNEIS
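Two reagent solutions held at 4 deg C in the dark were dispensed, compounds pinned at 23 nl, and the mixture incubated 2 h at room temperature. Read-out: fluorescence polarization of VDR–SRC2-3 peptide binding.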
PLK1 PBD block: blocks phosphopeptide binding to human PLK1 polo-box domain; Potency, µM, inactives show max response, negative = inhibition, usual class: inhibitors; Plk1 PBD binding of FITC phosphopeptide, fluorescence polarization; P53350; 360,000 compounds, 2.8% hits; AID 720504; note: series mostly up to about 57 µM; % is set by controls: 0 for no effect and ±100 for the full control effect; nearly all actives have a fitted effect of over 65% in size
KAT2A inh: inhibitors of human GCN5L2 histone acetyltransferase; GCN5L2 HAT assay, ThioGlo1 CoA-SH fluorescence; Potency, µM (top dose mostly 58.9 µM), without a hit: top-dose activity change, negative = inhibition, usual class: inhibitors; 390,000 compounds, 0.21% hits; note: % is set by controls: 0 for no effect and ±100 for the full control effect
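ThioGlo1-coupled HAT assay: 20nM GCN5L2, 70uM acetyl-CoA, 75uM H3(1-25) peptide, pH 7.5. Fluorescence read at 340/540nm at start and after 20 min at room temperature.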
* = called active by the depositor; ? = inconclusive; nt = no result given; ! = not confirmed by another sample; [ ] = dose if it differs, or a comment. Rows were chosen to be rich in hits. Some 3% of all compounds tested hit in one or more screens of this group. Unless noted, calls come from the whole dose curve; as a rule, active = well fitted curve in the direction sought with a large enough effect; inconclusive = small, poorly fitted or top-dose-only effect, or another doubt; inactive = no such curve, though single readings can be large; an effect the other way counts as inactive or inconclusive. Potency is the fitted concentration of half-maximal effect.

SMILES	TSG101-PTAP inh	USP1 inh	VDR inh	PLK1 PBD block	KAT2A inh
CCCCn1c(O)c(C(=O)/C=C/c2c[nH]c3ccccc23)c(=O)[nH]c1=O	?	25µM*	64%	52%	-2%
O=C1NC(=O)C(=O)C(=O)N1	nt	nt	3.2µM*	nt	-13%
CC(C)C1C(=O)N2CCC[C@H]2[C@]2(O)O[C@](NC(=O)[C@@H]3C=C4c5cccc6[nH]cc(c56)C[C@H]4N(C)C3)(C(C)C)C(=O)N12 (some centres not stated)	nt	nt	45µM*	nt	-12%
CN1C(=O)NC(=O)/C(=C/c2ccc(C(=O)O)cc2)C1=O	-3%	-21%	?	12µM*	-10%
CC(Oc1cc2oc(=O)c3c(c2cc1Cl)CCCC3)C(=O)NCc1ccccn1 (configuration not stated)	-4%	-9%	-6%	24µM*	-7%
CCOC(=O)c1c(C)c(P(=S)(N2CCOCC2)N2CCOCC2)n(C)c1C	1%	-25%	7%	27µM*	-6%
C=CCc1cc(C=C2C(=O)NC(=O)NC2=O)cc(OC)c1OCc1ccc(C(=O)O)cc1	-1%	-9%	89µM*	12µM*	-7%
OCC(O)Cc1ccc2c(c1)OCO2 (configuration not stated)	nt	nt	-1%	nt	-10%
C=CCc1cc(C=C2C(=O)N(C)C(=O)N(C)C2=O)cc(OCC)c1OCc1ccccc1	0%	?	?	7.5µM*	-12%
COP(=S)(OC)Oc1nc(Cl)c(Cl)cc1Cl	nt	nt	4.5µM*	nt	20µM*
Fc1ccccc1CNC1CN2CCC1CC2 (configuration not stated)	-2%	-6%	?	19µM*	-5%
Nc1ccc2nonc2c1[N+](=O)[O-]	?	32µM*	-16%	19µM*	-6%
CC[C@]1(O)CC(O[C@@H]2CC(N(C)C)C(O)C(C)O2)c2c(cc3c(c2O)C(=O)c2c(O)cccc2C3=O)C1C(=O)OC (some centres not stated)	nt	nt	32µM*	nt	-14%
CCCCn1c(N)c(C(=O)NCCN2CCOCC2)c2nc3ccccc3nc21	-2%	-7%	-7%	-8%	-16%
COC(=O)C1=C(N)Oc2cc(C)oc(=O)c2C12C(=O)Nc1ccccc12 (configuration not stated)	-3%	-16%	?	24µM*	-6%
CCOC(=O)[C@]12Cc3cc(OC)ccc3[C@H]1N(CCC(=O)OC)C(=O)c1cc(OC)ccc12	nt	nt	nt	13µM*	nt
Cc1cccc(-n2c(O)c(/C=C/C=Nc3ccccc3)c(=O)[nH]c2=O)c1	37%	?	9%	51%	-8%
C=C(C)C1CCC(C)=CC1c1c(O)cc(O)cc1CCCCC (configuration not stated)	nt	nt	?	nt	-12%
CC[N+](CC)(CC)CCOc1cccc(OCC[N+](CC)(CC)CC)c1OCC[N+](CC)(CC)CC	0%	-24%	9%	-11%	13µM*
CCNc1nc(NC(C)(C)C)nc(SC)n1	-2%	-13%	-18%	-12%	nt
Cc1cc2c(C(F)(F)F)cc(=O)oc2c2c1NCCC2	?	?	-1%	5%	3%
CC(C)C[C@H]1C(=O)N2CCCC2[C@]2(O)O[C@](NC(=O)[C@@H]3C=C4c5cccc6[nH]c(Br)c(c56)C[C@H]4N(C)C3)(C(C)C)C(=O)N12 (some centres not stated)	nt	nt	18µM*	nt	-13%
Cc1c(C=O)c2ccccc2n1Cc1ccccc1	-1%	-11%	-1%	-10%	-11%
COP(=S)(OC)Oc1ccc(Sc2ccc(OP(=S)(OC)OC)cc2)cc1	0%	7%	50µM*	?	?
O=C1NC(=O)N(Cc2ccc(F)cc2)C(=O)/C1=C\C=C\c1ccco1	2%	-19%	?	?	23%
SMILES	TSG101-PTAP inh	USP1 inh	VDR inh	PLK1 PBD block	KAT2A inh
CN(C)CCN(C)CCc1ccc(Cl)c(Cl)c1	nt	nt	-2%	nt	-8%
Cc1ccc(C[N+](C)(C)C)o1	nt	nt	-1%	nt	14µM*!
c1ccc2c(c1)cc1ccc3cccc4ccc2c1c34	0%	-6%	3%	-2%	nt
CCOC(=O)[C@]12Cc3cc(Cl)ccc3[C@H]1N(Cc1ccccc1)C(=O)c1cc(OC)ccc12	nt	nt	nt	11µM*	nt
CC(C)c1cc2c(c(O)c1O)[C@]1(C(=O)O)CCCC(C)(C)C1CC2 (some centres not stated)	nt	nt	45µM*	nt	-6%
CCOC(=O)[C@]12Cc3cc4ccccc4cc3[C@H]1N(Cc1ccccc1)C(=O)c1cc(OC)ccc12	nt	nt	nt	11µM*	nt
CCC(C)n1c(=O)[nH]c(C)c(Br)c1=O (configuration not stated)	nt	nt	12%	nt	16%
O=C(Nc1ccc(Oc2ccc(Cl)cc2)c(Cl)c1)c1cc(I)cc(I)c1O	0%	?	?	?	25µM*
CC1=C2C(=COC(C)C2C)C(=O)C(C(=O)O)=C1O (configuration not stated)	nt	nt	?	nt	1%
CCCOc1ccc2[nH]cc(C3=CCNCC3)c2n1	nt	nt	-27%	nt	-11%
O=C(O)COc1nc(Cl)c(Cl)cc1Cl	nt	nt	-16%	nt	-15%
NC(=NCCc1ccc(I)cc1)SCCCc1cnc[nH]1	nt	nt	2%	nt	-7%
CC1(C(=O)O)CCCC2(C)c3cc(O)ccc3CCC12 (configuration not stated)	-10%	4%	6%	-17%	nt
CCOC(=S)SSC(=S)OCC	nt	nt	50µM*	nt	?
COc1ccccc1CN1CC[C@@]2(CCCN(C(=O)Oc3ccccc3)C2)C1	nt	nt	0%	nt	-21%
Clc1ccc(C(Cl)(Cl)Cl)c(Cl)c1	-2%	-21%	1%	11µM*	1%
CC(CN)CC(=O)O (configuration not stated)	nt	nt	2%	nt	0%
Cc1ccc(/C=C2/C(=O)NC(=O)N(C)C2=O)cc1	-3%	1%	-9%	11µM*	-5%
OC[C@@H]1[C@@H](O)[C@H](O)[C@H]2[C@@H](O)CCN21	nt	nt	-2%	nt	-16%
Cc1cc(/C=C2/C(=O)NC(=O)N(C)C2=O)c(C)n1-c1ccccc1	-1%	-18%	9%	3%	-3%
CC(=O)[C@H]1CCC2C3CC[C@H]4C[C@@H](O)CC[C@]4(C)C3CC[C@@]21C (some centres not stated)	-1%	?	-7%	2%	0%
CN(c1ccc(O)cc1)c1ccc([N+](=O)[O-])c2nonc12	nt	-16%	nt	-8%	nt
CC1=Nc2ccccc2/C1=C/c1c(O)n(C)c(=O)[nH]c1=O	2%	-20%	-14%	?	-22%
CC12C=CC(=O)C=C1CCC1C2=CCC2(C)C1CC[C@@H]2C(=O)CN1CCN(c2cc(N3CCCC3)nc(N3CCCC3)n2)CC1 (some centres not stated)	nt	nt	3.2µM*	nt	8%
